Sampled rows, rich in hits. Any-hit rate of the full collection: about 4.2%.
MCF10A rereplic – inducers of DNA re-replication in MCF 10A breast cells. 350,000 compounds, 2.9% hits. Potency, µM (titrated, usually from 46.1 µM), without a hit: at the top dose activity, positive = re-replication, usual class: activators. MCF 10A DNA re-replication, Hoechst nuclear intensity, 48 h; note: % of control where 0% means no effect; nearly all actives have a fitted effect of over 50% in size
SW480 rereplic – induces DNA re-replication in SW480 colon adenocarcinoma cells; 340,000 compounds, 1.8% hits; AID 624297; Potency, µM (top dose mostly 46.1 µM), for the others: at the highest dose re-replication activation, most hits filed as activators; SW480 DNA re-replication, Hoechst DNA content imaging, 48 h; note: % of control where 0% means no effect; nearly all actives have a fitted effect of over 55% in size
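DNA re-replication was detected as more nuclei of elevated Hoechst intensity after 48 hr exposure to compound (23 nL pinned per well of 250 cells).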
Mito fusion act – blocks mitochondrial division or promotes mitochondrial fusion. S. cerevisiae fusion-defective mutant growth rescue, CellTiterGlo 48 h. 320,000 compounds, 0.23% hits. Potency, µM (doses to about 46.1 µM), for inactives: at the highest dose growth rescue (activation), hits mostly activators; note: % of control where 0% means no effect; nearly all actives have a fitted effect of over 45% in size
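Yeast fusion mutant, YPEG (non-fermentable carbon), compound, 48 h at 37C non-permissive; CellTiterGlo added, 10 min RT, luminescence read. Rescued growth = division inhibition.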
AT treatment – candidate therapy for ataxia-telangiectasia. F2112 A-T fibroblasts, KAP-1 phosphorylation AlphaLISA; neocarzinostatin DNA damage 30 min before lysis. Potency, µM (highest dose often 57.5 µM), without a hit: at the top dose activation, actives largely listed as activators. 320,000 compounds, 0.19% hits. AID 485349; note: % of control where 0% means no effect; nearly all actives have a fitted effect of over 45% in size
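hTERT-immortalized A-T patient fibroblasts (F2112), 500 cells/well in OPTI-MEM, 1% FBS, got compounds for 60 min, then NCS for 30 min at 37C. Lysates were then assayed for phospho-KAP-1 by AlphaLISA (anti-pKAP1 donor, anti-KAP1 acceptor beads), 6 hr at 25C.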
Integrin act MD – integrin-mediated muscular dystrophy alleviation activation; 350,000 compounds, 0.064% hits; Potency, µM (series often up to 38.3 µM), without a hit: at the top dose activation, actives largely listed as activators; alpha7betagal myoblasts, beta-gal FDG fluorescence, 48 h;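 note: 100% = response of the positive control SU9516; nearly all actives have a fitted effect of over 60% in size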
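alpha7betagal+/- myoblasts (passage 13, 250/well) treated 48 h at 37C with compounds at 1:260 dilution of DMSO stock. Lysed, then beta-galactosidase activity read as FDG fluorescence (ex 480/em 540) after 30 min, with pre-read for autofluorescence.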
Starred values were filed as active, the others as inactive; ? = inconclusive; / = not tested or not shown; [ ] = remark or other dose. Calls come from the whole dose curve; as a rule, active = well fitted activation curve with a large enough effect; inconclusive = small, poorly fitted or top-dose-only effect; inactive = no such curve, though single readings can be large or run the other way. Potency is the fitted concentration of half-maximal effect.

SMILES	MCF10A rereplic	SW480 rereplic	Mito fusion act	AT treatment	Integrin act MD
CCn1c(C(=O)N2CCCC(C(=O)O)C2)cc2sccc21 (stereo not given)	1.8%	8.6%	-1.9%	-2.7%	20.2%
O=C(Nc1ccc2nc(-c3ccccc3)[nH]c2c1)c1ccco1	5.2%	-4.7%	-3.5%	-7.4%	-4.4%
Cc1cc(C)cc(NC(=O)CN2CCC(NC(=O)c3ccccc3F)CC2)c1	-8.1%	1.2%	-2.7%	-10.3%	-3.4%
CC(CCc1ccccc1)NC(=O)CCCn1ncn2c(cc3occc32)c1=O (stereo not given)	1.0%	-5.6%	4.2%	4.7%	-10.7%
Cc1cc(C)nc(Nc2ccccc2F)n1	5.1%	23.1µM*	1.6%	-1.8%	-20.3%
N#CC1=C(N)Oc2cc(N)ccc2C1c1cccc(F)c1 (stereo not given)	13µM*	11.6µM*	-0.3%	2.3%	13.9%
O=C1/C(=C\c2ccco2)SC(=S)N1c1ccc(O)cc1	-3.5%	20.6µM*	/	-3.5%	?
Cc1cc(S(=O)(=O)Nc2ccc3cn[nH]c3c2)c(C)cc1Cl	-2.4%	4.9%	11.2µM*	6.1%	-1.6%
O=c1[nH]c2ccccc2nc1/C=C/c1ccc(O)cc1	8.2µM*	18.4µM*	14.6%	-0.6%	-45.0%
COC(=O)c1ccc(OC(=O)CS(=O)c2ccccc2[N+](=O)[O-])cc1 (stereo not given)	9.4%	-22.1%	0.6%	-3.5%	7.5%
O=C(NCCN1C(=O)S/C(=C\c2ccc(Cl)cc2Cl)C1=O)C1=COCCO1	13µM*	?	3.9%	-0.7%	-27.1%
CCN(CC(=O)Nc1c(F)cccc1F)C(=O)c1ccc(N2CCOCC2)c([N+](=O)[O-])c1	-0.4%	-0.2%	8.3%	8.3%	-6.8%
N=C1/C(=C/c2cccn2Cc2ccc(F)cc2)C(=O)N=C2SC=CN12	4.61µM*	6.1%	0.4%	1.1%	2.1%
O=c1[nH]c(Nc2ccccc2)cc2cc(Br)ccc12	?	?	/	/	-3.6%
Cc1cc(NC(=O)C2COc3ccccc3O2)no1 (stereo not given)	2.0%	-1.9%	-1.5%	9.6%	7.1%
Cc1cccc(C(=O)NC(=O)Nc2ccc(-c3cc(C(F)(F)F)nn3-c3ccccc3)cc2)c1	/	/	-4.4%	/	/
CCOC(=O)C(NC(=O)c1ccccc1Cl)(Nc1ccc(C)c(C)c1)C(F)(F)F (stereo not given)	-67.8%	4.11µM*	0.9%	6.4%	-12.3%
CCOc1ccc(NC(=O)c2cccnc2Cl)c([N+](=O)[O-])c1	7.6%	23.1µM*	-17.7%	2.9%	-18.4%
O=C(COC(=O)Cc1cccc(F)c1)NC(=O)NC1CCCCC1	-0.2%	-58.2%	0.4%	-1.8%	32.9%
O=C(O)c1ccc2c(c1)C(=O)N([C@H](Cc1ccc(Cl)cc1)C(=O)O)C2=O	/	/	-3.1%	8.4%	/
CC(=O)OC[C@]12CC[C@H]3[C@@](C)(CC[C@H]4C(C)(C)CCC[C@]34C)[C@@H]1C[C@H](C1=CC(=O)O[C@H]1OC(C)=O)O2	/	/	/	35.5µM*	/
CC1(C)N=C(N)N=C(N)N1c1ccccc1	?	17.4%	-3.7%	-1.5%	0.7%
Cc1cc(Br)ccc1OCC(=O)NNC(=O)C(=O)Nc1ccccc1	-8.1%	-10.6%	-17.3%	5.4%	-13.3%
CCN(CC)c1ccc(NC(=S)NC(=O)c2cccs2)cc1	?	-1.1%	0.7%	-3.4%	2.4%
Cc1cc(NC(=O)CSc2nnc3c(C)cc4c(C)ccc(C)c4n23)no1	20.6µM*	20.6µM*	0.2%	-8.0%	-30.9%
CC(NC(=O)c1ccc([N+](=O)[O-])o1)C12CC3CC(CC(C3)C1)C2 (stereo not given)	?	?	14.1µM*	8.6%	-64.0%
